A selection: hits, their analogues and other compounds. The true share with any hit is near 19%.
Pf growth 96h: Primary qHTS for delayed death inhibitors of the malarial parasite plastid, 96 hour incubation. Potency, µM (top dose mostly 28.7 µM), for inactives: top-dose activity change, negative = inhibition, hits mostly inhibitors. AID 504834, 2011. P. falciparum luciferase reporter growth, 96 h. hit rate 6.9% among 320,000; also: potency is read from the fitted curve at half-maximal effect; % is scaled to controls: 0 for no effect and ±100 for the full control effect
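Compounds incubated with erythrocytes infected by luciferase-expressing P. falciparum (2% hematocrit, 0.05% parasitemia final) for 96 hours, 37 C in 5% CO2. Growth inhibition scored as decreased luciferase luminescence.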
Shiga inhibitor: A qHTS for Small Molecule Inhibitors of Shiga Toxin; hit rate 9.2% among 290,000; inhibition, % at 38.7 µM; Vero cells, Shiga toxin protein synthesis inhibition reporter; AID 2315, 2010; in the data active = inhibition mostly above about 28%, no sharp cut-off; inactive = mostly below about 43%; also: 0% is about no effect
Pf growth 48h: Primary qHTS for delayed death inhibitors of the malarial parasite plastid, 48 hour incubation; P. falciparum luciferase growth in erythrocytes, 48 h; Potency, µM (top dose mostly 28.7 µM), without a hit: top-dose activity change, negative = inhibition, hits mostly inhibitors; hit rate 5.9% among 310,000; also: potency is read from the fitted curve at half-maximal effect; % is scaled to controls: 0 for no effect and ±100 for the full control effect
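Read-out is firefly luciferase luminescence from an integrated reporter in P. falciparum, so falling signal marks reduced parasite growth. Infected erythrocytes were at 2% hematocrit and 0.1% parasitemia (final) in Albumax-supplemented RPMI 1640.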
MARV entry inh: qHTS for inhibitors of binding or entry into cells for Marburg Virus; Marburg virus pseudotyped entry inhibition, cell reporter; Potency, µM (titrated, usually from 37.8 µM), inactives show top-dose activity change, negative = inhibition, hits mostly inhibitors; hit rate 1.8% among 300,000; calls by dose curve; tested in HEK293 cells; also: potency is read from the fitted curve at half-maximal effect; % is scaled to controls: 0 for no effect and ±100 for the full control effect
LASV entry inh: qHTS for Inhibitors of binding or entry into cells for Lassa Virus | AID 540256, 2011 | hit rate 1.2% among 300,000 | Potency, µM (highest dose often 37.9 µM), inactives show top-dose activity change, negative = inhibition, usual class: inhibitors | Lassa virus pseudotype entry inhibition, cell reporter; calls by dose curve; tested in HEK293 cells; also: potency is read from the fitted curve at half-maximal effect; % is scaled to controls: 0 for no effect and ±100 for the full control effect; nearly all actives have a fitted effect of over 50% in size
Cycloheximide cs: Cycloheximide Counterscreen for Small Molecule Inhibitors of Shiga Toxin. cell reporter, cycloheximide protein synthesis inhibition counterscreen. max response, %. hit rate 12% among 300,000. AID 2314, 2010; in the data active = max response mostly above about 13%, no sharp cut-off; inactive = mostly below about 14%; also: read at 38.3 µM for the half of the compounds with a filed dose; 0% is about no effect
An asterisk follows results filed as active; ? = inconclusive; / = not tested or not shown; [ ] = dose if it differs, or a comment. Unless noted, calls follow the shape of the dose curve; as a rule, active = well fitted inhibition curve with a large enough effect; inconclusive = small, poorly fitted or top-dose-only effect, or another doubt; inactive = no such curve, though single readings can be large or run the other way.

SMILES	Pf growth 96h	Shiga inhibitor	Pf growth 48h	MARV entry inh	LASV entry inh	Cycloheximide cs
CC1CCC(C(C)C)C(OC(=O)CSc2nc(N)cc(=O)[nH]2)C1 (centres undefined)	-18.4%	-13.9	-9.2%	-6.2%	4.3%	7.6
COc1cccc(C(=O)NCCS(=O)(=O)N2CCc3ccccc3C2)c1	16.5%	/	-3.6%	20.4%	-12.3%	/
Cc1csc(NC(=O)CSc2ccc([N+](=O)[O-])cn2)n1	11.7µM*	24.0	-33.4%	/	/	10.4
Cc1cc(-n2c(SCc3ccccc3F)nc3n[nH]c(C)c3c2=N)ccc1Cl	4.65µM*	-8.5	?	?	?	20.8
Cc1cc(=O)[nH]c(SCC(=O)Nc2cc(S(=O)(=O)N3CCCC3)ccc2Cl)n1	-9.4%	2.8	-15.6%	/	/	-1.1
OCCC1CN(C2CCC2)CCN1Cc1ccc(F)c(F)c1 (centres undefined)	11.7µM*	-14.5	-1.4%	-14.4%	-0.2%	-1.4
Oc1c(C2=NCCNC(C(F)(F)F)=C2)ccc2ccccc12	20.7%	69.6*	74.8%	?	?	38.4*
CN(C)S(=O)(=O)c1cccc(NC(=O)/C=C/c2ccc(S(=O)(=O)N3CCOCC3)cc2)c1	?	/	8.28µM*	?	?	/
CCOC(=O)Cc1csc(NC(=O)Nc2ccc(C)cc2)n1	5.6%	50.4*	2.1%	-17.5%[46.1 µM]	?	26.6*
N/C(=N\c1nc2ccccc2o1)NC(=O)c1ccc(F)cc1	155.7%	72.2*	78.8%	-24.8%	-15.8%	31.9*
Cc1cccc(C(=O)Oc2ccc(/C=N/NC(=O)c3cc(O)cc(O)c3)cc2)c1	38.3%	1.4	?	2.3%	-13.9%	11.8
N/C(=N\OC(=O)c1ccc(F)cc1)c1nonc1N	25.0%	71.4*	21.3%	?	0.2%	48.0*
COc1cccc(C(=O)Nc2ccc(C(=O)c3ccccc3)cc2)c1	?	/	2.8%	/	/	35.7*
COC(=O)CNC(=O)C12CC3(C)CC(C)(CC(C)(C3)C1)C2	23.5%	-1.2	2.0%	?	0.1%	-2.3
CCN(CC)S(=O)(=O)c1ccc(NC(=O)COC(=O)c2ccc(NC(=O)CC#N)cc2)cc1	51.0%[1.15 µM]	-6.5	0.0%	/	/	-1.2
CN1/C(=C\C(=O)c2cccnc2)C(C)(C)c2ccccc21	?	24.0	13.3%	7.2%	-0.2%	15.2*
CS(=O)(=O)c1ccc2nc(NC(=O)CCNC(=O)c3ccccc3Cl)sc2c1	-104.3%	/	10.4µM*	-18.8%	-7.6%	/
CC(C)(C)NC(=O)C(c1ccc(F)cc1)N(Cc1ccco1)C(=O)CCC(=O)Nc1ccccn1 (centres undefined)	1.9%	-0.9	?	?	3.3%	-4.7
O=C(Cc1ccccc1)NCc1ccncc1	?	67.2*	47.7%	7.0%[46.1 µM]	12.6%[46.1 µM]	41.7*
CCOC(=O)C(C)Oc1c(Br)cc(C2NC(=O)NC(C)=C2C(C)=O)cc1OCC (centres undefined)	?	-6.1	/	-17.1%	0.4%	6.0
Cc1ccc(-c2nn(C)c(=O)c3ccccc23)cc1CNC(=O)c1ccccc1	?	19.1	?	?	11.2µM*	-2.5
COc1ccc(CCNC(=O)C2CC2)cc1OC	12.7%	9.7	0.6%	-2.4%	1.1%	4.7
O=c1cc(-c2cc3ccccc3o2)c2cc(O)ccc2o1	?	3.9	?	2.6%[46.1 µM]	-21.0%[46.1 µM]	-2.8
COc1ccc(-c2oc3ccccc3c2C(=O)OCc2ccccc2)cc1	?	33.7*	19.2%	/	/	31.0*
COCC(C)n1c(C)cc(C(=O)COC(=O)c2n[nH]c3ccccc23)c1C (centres undefined)	/	129.0*	27.4%	?	?	56.4*
SMILES	Pf growth 96h	Shiga inhibitor	Pf growth 48h	MARV entry inh	LASV entry inh	Cycloheximide cs
CCNC(=O)CN1C(=O)NC2(CCOc3ccccc32)C1=O (centres undefined)	23.3%	-4.4	9.2%	-19.5%[46.1 µM]	14.8%[46.1 µM]	-8.6
O=C(CSc1nnc2ccccn12)NCc1cccs1	?	52.1*	/	6.3%	6.5%	20.8*
CN(C)C(CNC(C(=O)Nc1ccc([N+](=O)[O-])cc1Br)c1ccccc1)c1ccccc1 (centres undefined)	?	-10.7	?	?	?	4.9
Cc1ccc(OCCn2cc(C(=O)c3cccs3)c3ccccc32)cc1	/	/	/	?	1.1%[46.1 µM]	/
Cc1ccc(C(=O)NCCc2cc3ccc(C)c(C)c3[nH]c2=O)cc1[N+](=O)[O-]	?	-6.9	-21.0%	-3.0%	-2.8%	-1.7
CC(=O)Nc1ccc(S(=O)(=O)NNC(=O)c2ccc(S(=O)(=O)N3CCCCC3)cc2)cc1	-6.9%	7.4	?	?	-13.2%	2.0
CCCN(CCC)CCN1C(=O)C2C(C(=O)Nc3ccc(C)cc3)C3C=CC2(O3)C1C(=O)NC1CCCCC1 (centres undefined)	?	-3.7	?	-7.1%[46.1 µM]	/	12.7
CN1CCN(c2ccc(NC(=O)c3ccc(-c4ccc(Br)cc4)o3)cc2)CC1	8.4%	50.0	10.4µM*	?	?	8.6
COc1ccc(CNC(=O)C2CCN(S(=O)(=O)N3CCC4(CC3)OCCO4)CC2)c(OC)c1	-16.5%	-7.4	16.0%	?	?	-3.1
O=C(CCNC(=O)c1ccccc1Cl)Nc1nc2ccc(F)cc2s1	142.2%	/	152.5%	/	/	/
Cc1nc2ccc(NC(=O)CCC3CCCC3)cc2s1	128.1%	96.8*	73.8%	15.8%[46.1 µM]	?	45.1*
O=C(N/N=C/c1cccc(OC(=O)c2cccc(Br)c2)c1)c1ccncc1	105.8%	30.4	35.3%	33.0%	3.8%	21.1
COC(=O)c1ccc(/C=N/Nc2nc3ccccc3[nH]2)cc1	?	151.2*	?	?	-0.9%[46.1 µM]	46.6*
COc1ccc(C(=O)NCC(=O)NCC(=O)OCC(=O)c2ccc(C)cc2)cc1	-19.8%	-3.5	35.7%	0.0%	-2.3%	-2.5
CN(C(=O)CC1C(=O)NCCN1Cc1ccccc1F)C1CCOCC1 (centres undefined)	5.1%	-7.5	1.5%	7.6%	21.5%	-1.6
O=C(N/N=C/c1ccc(OCc2ccccc2)cc1)c1cccs1	?	65.9*	?	-15.3%	4.4%	43.0*
Cc1nn(Cc2c(F)c(F)c(F)c(F)c2F)c(C)c1NC(=O)c1cccc(COc2ccc(Cl)cc2)c1	260.5%	135.8*	133.4%	?	1.9%	83.3*
Cc1nn(-c2ccccc2)c(C)c1-c1cc(C(=O)N/N=C/c2cccnc2)[nH]n1	-3.1%	30.5	0.0%	/	/	-1.3
O[C@@H](c1cc(C(F)(F)F)nc2c(C(F)(F)F)cccc12)[C@H]1CCCCN1	0.0147µM*	/	0.0329µM*	/	/	/
CCOC(=O)Nc1sc2c(c1C(N)=O)CCC(C)C2 (centres undefined)	-28.1%	-2.3	43.2%	/	/	1.0
CC1CCN(C(=O)c2[nH]cnc2C(=O)N[C@@H](CCCCNC(=O)OC(C)(C)C)C(=O)OC(C)(C)C)CC1	?	-0.8	?	/	/	-1.8
Cc1ccc(-n2nc3c(=O)n(CC(=O)NCCc4ccccc4C)nc(C)c3c2C)cc1	39.1%	-7.8	?	?	0.0%[46.1 µM]	6.8
